PubChem BioAssay (EPA / NIEHS)
Calls of active or inactive are those of the source. The calls were made as follows: active = hit-call score of the fitted dose curve at least 0.9, where 1 is the maximum; inactive = score below 0.9.

experiment: APR_HepG2_StressKinase_24hr: Apredica 24-hour HepG2 Assay for Stress Kinase (AID 2282922); conditions: HepG2 stress kinase (phospho-c-Jun) imaging, actives raise or lower the signal
How it was run: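 HepG2 cells exposed 24 h to 0.39–200 uM compound in duplicate (0.5% v/v DMSO final). Cells fixed in 3.7% formaldehyde, permeabilized and immunostained for phospho-c-Jun; read by high-content fluorescence imaging, fitted bidirectionally against DMSO.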

| SMILES | outcome | AC50 |
| --- | --- | --- |
| O=C1c2c(O)cccc2Cc2cccc(O)c21 | inactive |  |
| CCCCCCCC(=O)OC | inactive |  |
| CCc1cc(C2=C(C(=O)O)N(c3ccccc3C(F)(F)F)S(=O)(=O)c3ccccc32)cc2c1OCO2 | inactive |  |
| OCC(O)CO | inactive |  |
| S=c1[nH]c2ccccc2s1 | inactive |  |
| CCCCCCCCCC[N+](C)(C)[O-] | inactive |  |
| CN(C)CCCN1c2ccccc2Sc2ccc(Cl)cc21 |  | 25.2 µM (active) |
| COc1ccc(C(=O)Nc2nc3ccccc3c(NCc3ccccc3)c2C#N)cc1 | inactive |  |
| CO[C@@H]1COCC[C@@H]1N[C@@H]1CC[C@@](C(=O)N2CCc3ncc(C(F)(F)F)cc3C2)(C(C)C)C1 | inactive |  |
| CS(=O)(=O)c1ccc([C@@H](C[C@H]2CCC(=O)C2)C(=O)Nc2cnccn2)cc1Cl | inactive |  |
| COc1ccc(OC(F)(F)F)cc1CN[C@H]1CCCN[C@H]1c1ccccc1 | inactive |  |
| Oc1ccc(O)cc1 | inactive |  |
| CN(C)C(=O)NC1(c2ccccc2)CCN(CC[C@@]2(c3ccc(F)c(F)c3)CN(C(=O)c3ccccc3)CCO2)CC1 | inactive |  |
| CN(C)C(=O)NC1(c2ccccc2)CCN(CCC[C@]2(c3ccc(Cl)c(Cl)c3)CCCN(C(=O)c3ccccc3)C2)CC1 | inactive |  |
| NCCOCCOCCN |  | 100 µM (active) |
| CCc1nc(N)nc(N)c1-c1ccc(Cl)cc1 | inactive |  |
| CC(C)(O)c1ccc(CNC(=O)c2cccnc2Oc2ccc(F)cc2)cc1 | inactive |  |
| Nc1nc(Cl)nc2c1ncn2[C@H]1C[C@H](O)[C@@H](CO)O1 | inactive |  |
| CN(C)CCCN(C)CCCN(C)C | inactive |  |
